Screening results deposited in PubChem by National Center for Advancing Translational Sciences (NCATS).
PI5P4K alpha inh – PI5P4K alpha (human) kinase inhibition; PI5P4Kalpha enzyme, ADP-Glo luminescence, 60 min; active compounds read low; max response, %; 330,000 tested, 1.2% active; AID 652105; active = max response of -50% or lower; inconclusive = between -30% and -50%; inactive = -30% or higher; also: value at the top dose of about 77 µM; % is scaled to controls: 0 for no effect and ±100 for the full control effect
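Single end-point luminescence (ADP-Glo) quantified ADP from PI5P4Kalpha turnover; ATP 5 microM final, 1 h at RT, 0.1% CHAPS and 0.28 mM EGTA in HEPES pH 7.4.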
WRN helicase inh – inhibitors of human WRN helicase. WRN helicase unwinding, fluorescent forked duplex, kinetic. 360,000 tested, 0.46% active. Potency, µM (series often up to 114 µM), for inactives: at the highest dose activity change, negative = inhibition, usual class: inhibitors. Q14191; also: potency is read from the fitted curve at half-maximal effect; % is scaled to controls: 0 for no effect and ±100 for the full control effect; nearly all actives have a fitted effect of over 55% in size
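Fluorescence dequenching readout, ex 525 nm/em 598 nm, kinetic mode: forked duplex DNA (100 nM final) with adjacent fluorophore and quencher unwound by WRN (20 nM final) with 2 mM ATP. Compound preincubation 15 min, room temperature.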
Pol iota inh – blocks human DNA polymerase iota activity; Pol iota fluorescent replication assay, 10 min; AID 588590; 390,000 tested, 1% active; Potency, µM (series often up to 115 µM), without a hit: top-dose activity, negative = inhibition, hits mostly inhibitors; Q9UNA4; also: potency is read from the fitted curve at half-maximal effect
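Pol iota at 10 nM preincubated 15 min with compounds at room temperature; reaction started with fluorescent substrate, 50 nM final. Fluorescence read kinetically at 0 and 10 min; buffer-only wells as negative control.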
Pol eta inh-1 – DNA polymerase eta (human) inhibition; recombinant Pol eta, fluorescent DNA replication assay; Potency, µM (doses to about 114 µM), for inactives: at the highest dose activity change, negative = inhibition, actives largely listed as inhibitors; Q9Y253; 390,000 tested, 1.2% active; also: potency is read from the fitted curve at half-maximal effect; % is scaled to controls: 0 for no effect and ±100 for the full control effect
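Fluorescent replication assay: 50 nM final substrate added after a 15 min room-temperature compound preincubation with 10 nM enzyme. Signal taken at 0 min and again at 10 min.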
POLB inh – DNA polymerase beta (human) inhibition. P06746. Pol beta primer extension/strand displacement, fluorescence kinetic. Potency, µM (doses to about 114 µM), without a hit: at the top dose activity change, negative = inhibition, most hits filed as inhibitors. 340,000 tested, 1.3% active; also: potency is read from the fitted curve at half-maximal effect; % is scaled to controls: 0 for no effect and ±100 for the full control effect
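Kinetic readout of DNA synthesis with strand displacement by Pol beta. Compound and 10 nM enzyme sit 15 min at room temperature; 50 nM substrate starts the reaction, read immediately and at 10 min.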
Pol kappa inh-1 – blocks human DNA polymerase kappa activity | purified Pol kappa, fluorescent DNA synthesis assay, 10 min | AID 588579 | 400,000 tested, 0.53% active | Potency, µM (highest dose often 107 µM), without a hit: top-dose activity, negative = inhibition, most hits filed as inhibitors | Q9UBT6; also: potency is read from the fitted curve at half-maximal effect; % is scaled to controls: 0 for no effect and ±100 for the full control effect
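10 nM Pol kappa preincubated 15 min at room temperature with compounds, then reaction started with substrate at 50 nM final. Fluorescence read kinetically at 0 and 10 min; buffer-only wells served as negative control.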
GALK inh confirm – confirmation of human galactokinase (GALK) inhibitors. shares compounds with Pol eta inh-1. purified GALK, Kinase-Glo ATP depletion luminescence. Potency, µM (top dose mostly 115 µM), inactives show at the highest dose activity, negative = inhibition, hits mostly inhibitors. 150 tested, 70% active
Redox cycling – generates H2O2 by redox cycling, flagging GALK artifacts | 150 tested, 40% active | Phenol red-HRP H2O2 redox cycling, absorbance 600 nm | AID 2035 | shares compounds with Pol eta inh-1 | Potency, µM (series often up to 115 µM), without a hit: at the highest dose activity change, negative = H2O2 signal, most hits filed as inhibitors
HEK293 viability – counter-screen for GALK inhibitors: HEK293 cell cytotoxicity | shares compounds with Pol eta inh-1 | Potency, µM (doses to about 46.1 µM), inactives show at the highest dose activity change, negative = cytotoxicity, actives largely listed as inhibitors | HEK-293 viability, ATP luminescence (CellTiter-Glo), 24/48 h | AID 2547 | 170 tested, 10% active; also: potency is read from the fitted curve at half-maximal effect; % is scaled to controls: 0 for no effect and ±100 for the full control effect
Pol kappa inh-2 – Pol kappa (human) inhibition, cherry-pick confirmation | Potency, µM, hits mostly inhibitors | shares compounds with Pol eta inh-1 | 920 tested, 76% active | purified Pol-kappa, fluorescent strand-displacement substrate | AID 720501; also: potency is read from the fitted curve at half-maximal effect
Pol eta inh-2 – Pol eta (human) inhibition, cherry-pick confirmation; Pol eta primer extension, TAMRA/BHQ fluorescence, 10 min; Potency, µM, actives largely listed as inhibitors; 2,600 tested, 64% active; shares compounds with Pol eta inh-1; also: potency is read from the fitted curve at half-maximal effect
* = called active by the depositor; ? = inconclusive; nt = no result given; [ ] = dose if it differs, or a comment. Rows were chosen to be rich in hits. Some 2.8% of all compounds tested hit in one or more screens of this group. Unless noted, calls follow the shape of the dose curve; as a rule, active = well fitted curve in the direction sought with a large enough effect; inconclusive = small, poorly fitted or top-dose-only effect, or another doubt; inactive = no such curve, though single readings can be large; an effect the other way counts as inactive or inconclusive.

SMILES | PI5P4K alpha inh | WRN helicase inh | Pol iota inh | Pol eta inh-1 | POLB inh | Pol kappa inh-1 | Pol eta inh-2 | others
Cc1cccc(NC(=S)NC(=O)/C=C/c2ccco2)c1 | -64* | ? | 20µM* | 50µM* | 32µM* | 79µM* | ?
COc1ccc(C(=O)N/C(=C\c2ccc(OC)c(OC)c2)C(=O)N2CCCCC2)cc1 | -9 | 7% | 115% | -6% | 27% | 2% | nt
COC(=O)C1=C(C)N(CCCCCC(=O)O)C(=O)NC1c1ccccc1 (stereo not given) | 4 | 2% | ? | -4% | nt | -16% | nt
Cc1ccc(-c2nnc(Nc3ccc(O)cc3)c3ccccc23)cc1S(=O)(=O)NC(C)(C)CO | nt | nt | -16% | -20% | -19% | -23% | nt
Cc1cc(NC(=O)CN(C)S(=O)(=O)c2ccc3c(c2)CCCC(=O)N3)ccc1Br | nt | nt | 12% | -13% | -2% | -14% | nt
Cc1cc(Nc2cc(C(=O)O)ccc2C)n2ncnc2n1 | 4 | -1% | 4% | -19% | 10% | 2% | nt
Cc1noc(NS(=O)(=O)c2ccc(NC(=O)c3ccoc3C)cc2)c1C | 4 | -23%[57.1 µM] | 40µM* | 10µM* | ? | ? | ?
COc1cc(C(CC(=O)N2CCCC2)c2c(OC)cc(OC)c3ccc(=O)oc23)cc(OC)c1OC (stereo not given) | 1 | 1%[11.6 µM] | ? | 32µM* | ? | ? | 85*
N#Cc1c(-c2ccccc2)no[n+]1[O-] | nt | nt | 1%[58.9 µM] | -10%[57.1 µM] | 6%[57.1 µM] | 5%[19.4 µM] | nt
CC1(C)CC(=O)C2=C(C1)NC(Nc1nc3ccccc3o1)=NC2c1cccc(O)c1 (stereo not given) | nt | nt | 23% | nt | nt | -6% | nt | HEK293 viability=?
Cc1ccc(C(=O)Nc2nc(-c3ccco3)c(-c3ccco3)s2)o1 | ? | ? | ? | 14µM* | nt | -31% | 60* | Pol kappa inh-2=15*
CCOc1cc(/C=C(/C#N)c2nc3ccccc3[nH]2)ccc1OCc1ccc(C(=O)O)o1 | -7 | ? | -21% | 7.9µM* | 40µM* | ? | 30* | Pol kappa inh-2=34*
O=C(Nc1nc2ccc(F)cc2s1)c1nc(S(=O)(=O)Cc2ccccc2)ncc1Cl | nt | nt | -16% | -10% | 31% | -3% | nt
COc1ccc(C(=O)NCC(=O)OCC(=O)Nc2sccc2C#N)cc1OC | -58* | -28%[57.1 µM] | -75% | 50µM* | ? | ? | ?
Cc1oc2ncnc(N3CCOCC3)c2c1C(=O)NCc1ccccc1 | nt | nt | 19% | 1% | 17% | 7% | nt
COc1ccc(N/N=C(/C#N)S(=O)(=O)c2nsc(C)c2C#N)cc1 | -20 | -7% | 6% | 0% | -2% | -12% | nt | GALK inh confirm=?;Redox cycling=8%;HEK293 viability=11%
CCOC(=O)COc1nc(-c2ccc(C)cc2)cc(-c2ccco2)c1C#N | -1 | -6% | 0% | -16% | 0% | -3% | nt
COC(=O)C[C@H]1c2ccccc2S(=O)(=O)N1c1ccc(N(C)C)cc1 | nt | nt | 27% | nt | nt | 9% | nt
O=C(NCc1ccc(F)cc1)c1ccc(CS(=O)(=O)c2ccc(Cl)cc2)o1 | nt | nt | -1% | -11% | ? | 1%[60.1 µM] | nt
CCOCCn1ccc2c(OCC(=O)Nc3ccc(OC(F)(F)F)cc3)cccc2c1=O | nt | nt | 26% | -17% | -28% | -6%[60.1 µM] | nt
COc1ccc2c(c1)Oc1nc(-c3ccc(C)cc3)nc(SCC(=O)Nc3cccc(C(=O)O)c3)c1C2 | nt | nt | nt | nt | nt | nt | nt | Pol kappa inh-2=30*
CCOc1ccc(/C=N/NC(=O)c2cc(-c3ccco3)nc3ccccc23)cc1 | ? | -14% | ? | -7% | 15% | -4% | nt
CCCN(C(=O)Cn1nc(Cc2cccnc2)c2ccccc2c1=O)c1ccc(C(C)C)cc1 | nt | nt | 7% | ? | 1% | -19% | nt
CC(=O)/C(N=Nc1ccc(C(=O)O)cc1[N+](=O)[O-])=C(\C)O | -73* | 4%[11.6 µM] | 50µM* | 11µM* | ? | ? | ?
Cc1cc(C)cc(NC(=O)C2CCN(S(=O)(=O)c3ccc4c(c3)NC(=O)C(C)S4)CC2)c1 (stereo not given) | 0 | -14%[57.1 µM] | 36% | -26% | -1% | -8% | nt
SMILES | PI5P4K alpha inh | WRN helicase inh | Pol iota inh | Pol eta inh-1 | POLB inh | Pol kappa inh-1 | Pol eta inh-2 | others
O=C(N/N=C/c1cccc(O)c1)c1cc(-c2ccc3c(c2)OCO3)n[nH]1 | -21 | 4% | ? | -12% | ? | -8% | nt
Cc1ccc(NC(=O)CN2C(=O)c3ccccc3Sc3ccc(C(=O)N4CCOCC4)cc32)cc1F | nt | nt | 0% | -8% | 5% | -17%[60.1 µM] | nt
N/C(=N\OC(=O)c1ccccc1Cl)c1ccccc1 | nt | -1% | 14% | 8% | 2% | 0% | nt
CCCN1Cc2cccc(C(=O)Nc3cc(C)cc(C)c3)c2C1=O | nt | nt | -13% | -9% | 7% | -14% | nt
CC(/C=C/c1ccco1)=N\NC(=O)c1cc(Cl)ccc1O | -80* | ? | 40µM* | 22µM* | ? | 79µM* | ?
Cc1ccc2c(c1)C(c1ccc(F)cc1)N(C(=O)c1ccc(S(=O)(=O)N3CCCCC3)cc1)CC(=O)N2 (stereo not given) | nt | nt | -12% | -25% | 31% | -3% | nt
COc1cc(OC)c(OC)cc1/C=C/c1ccc2ccccc2n1 | nt | nt | 0% | nt | nt | -25% | nt
Cc1ccc(C)n1-c1ccc(C(=O)NCc2ccncc2)cc1 | -7 | -7% | -18% | -16% | 3% | 3% | nt
CC(=O)c1ccc(N2CCN(S(=O)(=O)c3ccc(-c4coc(C)n4)cc3)CC2)cc1 | nt | nt | ? | 79µM* | 45µM* | -4%[60.1 µM] | ?
